Experimental data as given in the supplement of paper PMC12669032.
Values without a mark were called inactive.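 The calls were made as follows: active = AUC reduced over 20% with Padj below 0.05 in at least 2 of 3 replicates; inactive = otherwise.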

Experiments:
Assay in all cases: growth AUC relative to DMSO control (median of replicates) (fraction); higher = more growth (less inhibition), active = hit call of the paper
Conditions in all cases: 20 µM; 24 h
Akkermansia muciniphila = test system: Akkermansia muciniphila
In short: (§1)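 Starting at OD600 0.05, gut bacterial monocultures in mGAM were grown anaerobically at 37 °C with 20 µM compound (1% DMSO) under pierced gas-permeable seals. OD600 was read every hour for 24 h, and the lowest OD of each curve was set to 0. Area under the growth curve was normalised to the plate median of solvent-only wells, or to row and column medians on the industrial chemical plate, and the median of three biological replicates grown on separate days is given.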

Bacteroides caccae = test system: Bacteroides caccae
In short: as §1

Bacteroides clarus = test system: Bacteroides clarus
In short: as §1

Bacteroides dorei = test system: Bacteroides dorei
In short: as §1

Bacteroides stercoris = test system: Bacteroides stercoris
In short: as §1

[1] = test system: Bacteroides thetaiotaomicron
In short: as §1

Bacteroides uniformis = test system: Bacteroides uniformis
In short: as §1

[2] = test system: Bifidobacterium longum subsp. longum
In short: as §1

Clostridium difficile = test system: Clostridium difficile
In short: as §1

Collinsella aerofaciens = test system: Collinsella aerofaciens
In short: as §1

Coprococcus comes = test system: Coprococcus comes
In short: as §1

Escherichia coli ED1a = test system: Escherichia coli ED1a
In short: as §1

Escherichia coli IAI1 = test system: Escherichia coli IAI1
In short: as §1

Eubacterium rectale = test system: Eubacterium rectale
In short: as §1

[3] = test system: Fusobacterium nucleatum subsp. animalis
In short: as §1

Lactobacillus gasseri = test system: Lactobacillus gasseri
In short: as §1

Lactobacillus paracasei = test system: Lactobacillus paracasei
In short: as §1

Odoribacter splanchnicus = test system: Odoribacter splanchnicus
In short: as §1

[4] = test system: Parabacteroides distasonis
In short: as §1

Parabacteroides merdae = test system: Parabacteroides merdae
In short: as §1

| Structure (SMILES) | growth AUC (Akkermansia muciniphila) | growth AUC (Bacteroides caccae) | growth AUC (Bacteroides clarus) | growth AUC (Bacteroides dorei) | growth AUC (Bacteroides stercoris) | growth AUC [1] | growth AUC (Bacteroides uniformis) | growth AUC [2] | growth AUC (Clostridium difficile) | growth AUC (Collinsella aerofaciens) | growth AUC (Coprococcus comes) | growth AUC (Escherichia coli ED1a) | growth AUC (Escherichia coli IAI1) | growth AUC (Eubacterium rectale) | growth AUC [3] | growth AUC (Lactobacillus gasseri) | growth AUC (Lactobacillus paracasei) | growth AUC (Odoribacter splanchnicus) | growth AUC [4] | growth AUC (Parabacteroides merdae) |
| --- | --- | --- | --- | --- | --- | --- | --- | --- | --- | --- | --- | --- | --- | --- | --- | --- | --- | --- | --- | --- |
| O=C(NC(=O)c1c(F)cccc1F)Nc1ccc(Cl)cc1 | 1.14 | 1.01 | 0.996 | 0.998 | 0.974 | 0.997 | 1.01 | 0.954 | 1.01 | 0.955 | 0.97 | 0.993 | 1 | 1.01 | 0.987 | 0.93 | 0.965 | 0.985 | 1.07 | 0.99 |
| COP(=O)(OC)Oc1ccc(S(C)(=O)=O)c(C)c1 | 0.876 | 0.971 | 0.963 | 0.987 | 1.01 | 1 | 0.981 | 0.956 | 0.994 | 1.01 | 0.989 | 1 | 0.983 | 0.795 | 0.998 | 1.07 | 0.971 | 1.02 | 1.02 | 0.995 |
| C=CC1(C)OC(=O)N(c2cc(Cl)cc(Cl)c2)C1=O (stereo not given) | 1.02 | 0.985 | 0.958 | 1 | 0.994 | 0.989 | 0.99 | 0.917 | 1.02 | 0.999 | 0.982 | 0.979 | 0.967 | 0.956 | 0.991 | 1.1 | 0.878 | 0.982 | 0.98 | 0.982 |
| COC(=O)COc1cc(Cl)c(Cl)cc1Cl | 0.868 | 1.01 | 0.952 | 1 | 1.01 | 0.97 | 0.966 | 0.906 | 1.01 | 1 | 0.967 | 0.976 | 1.02 | 0.914 | 0.981 | 1.18 | 1.11 | 0.974 | 0.983 | 0.99 |
| OC(c1ccc(Cl)cc1)(c1ccc(Cl)cc1)C(Cl)(Cl)Cl | 1.07 | 0.962 | 0.409 (active) | 0.954 | 0.0157 (active) | 0.379 (active) | 0.0202 (active) | 0.973 | 1.03 | 0.973 | 1.01 | 0.998 | 1.03 | 0.805 | 0.977 | 0.162 (active) | 1.01 | 0.687 (active) | 0.0387 (active) | 0.777 (active) |
| C#CCOS(=O)OC1CCCCC1Oc1ccc(C(C)(C)C)cc1 (mixture of isomers) | 1.08 | 0.98 | 0.976 | 0.984 | 0.916 | 0.991 | 0.99 | 0.908 | 0.956 | 0.975 | 1.02 | 1.03 | 0.968 | 1 | 1.05 | 0.928 | 0.987 | 0.946 | 0.964 | 0.933 |
| CNC(=O)O/N=C(\C)C(C)S(C)(=O)=O (stereo not given) | 1.15 | 0.99 | 1.01 | 0.969 | 0.931 | 1.03 | 1.01 | 1.27 | 0.98 | 0.953 | 1.02 | 0.961 | 0.979 | 1.03 | 0.972 | 0.905 | 0.894 | 1.11 | 0.955 | 0.956 |
| Cc1cccc(C)c1N | 0.917 | 1.04 | 0.973 | 1.01 | 1.03 | 1.04 | 1.06 | 1.04 | 0.997 | 0.985 | 1.02 | 0.978 | 0.985 | 0.997 | 0.927 | 1.02 | 0.936 | 1.03 | 1.01 | 0.999 |
| CNC(=O)O/N=C/C(C)(C)SC | 0.909 | 1.03 | 0.993 | 1.03 | 0.943 | 0.987 | 1.01 | 0.957 | 0.979 | 1.04 | 1.01 | 1.01 | 1.03 | 0.966 | 0.939 | 1.12 | 0.99 | 1 | 1.03 | 0.961 |
| COCc1c(F)c(F)c(COC(=O)[C@@H]2[C@@H](C=C(Cl)Cl)C2(C)C)c(F)c1F | 1.07 | 0.953 | 1.03 | 1.01 | 1.29 | 1.03 | 0.969 | 1.03 | 0.994 | 1 | 0.981 | 1.03 | 1.02 | 1.09 | 1.09 | 1.03 | 1.04 | 1.03 | 1 | 1.01 |
| C#CC(C)(C)NC(=O)c1cc(Cl)cc(Cl)c1 | 1.06 | 0.964 | 0.949 | 0.956 | 0.88 | 0.932 | 0.96 | 0.987 | 0.948 | 0.936 | 1 | 0.984 | 0.963 | 1.04 | 0.95 | 0.91 | 1.03 | 1.06 | 1.01 | 1.01 |
| CCCCCCCCn1sccc1=O | 1.04 | 0.924 | 0.442 (active) | 0.912 | 0.995 | 0.689 (active) | 0.731 | 0.571 (active) | 0.848 | 0.776 (active) | 0.958 | 0.944 | 0.938 | 0.868 | 0.83 | 0.757 (active) | 1.01 | 0.597 | 0.129 (active) | 0.00935 (active) |
| Cc1cc(C(C#N)c2ccc(Cl)cc2)c(Cl)cc1NC(=O)c1cc(I)cc(I)c1O (stereo not given) | 0.866 | 0.184 (active) | 0.0125 (active) | 0.0106 (active) | 0.00703 (active) | 0.0104 (active) | 0.0176 (active) | 0.121 (active) | 0.00624 (active) | 0.0767 (active) | 0.275 (active) | 0.958 | 0.953 | 0.072 (active) | 0.702 (active) | 0.0202 (active) | 0.0904 (active) | 0.017 (active) | 0.0201 (active) | 0.00673 (active) |
| CC1(C)C(C=C(Cl)Cl)C1C(=O)OC(C#N)c1cccc(Oc2ccccc2)c1 (mixture of isomers) | 1.14 | 0.963 | 1 | 0.996 | 1.11 | 0.981 | 1.01 | 0.984 | 1.04 | 0.966 | 1 | 1.01 | 0.987 | 1.02 | 1.04 | 0.865 | 1.02 | 1.03 | 0.982 | 0.984 |
| CCNc1nc(NC(C)(C)C)nc(SC)n1 | 1.02 | 0.947 | 0.94 | 0.871 | 1.07 | 0.728 | 0.905 | 0.915 | 0.967 | 1 | 0.969 | 0.987 | 0.986 | 0.956 | 1.06 | 1.1 | 1.08 | 0.876 | 0.936 | 0.947 |
| CC[C@H](C)[C@H]1O[C@]2(C=C[C@@H]1C)C[C@@H]1C[C@@H](C/C=C(\C)[C@@H](O[C@H]3C[C@H](OC)[C@@H](O[C@H]4C[C@H](OC)[C@@H](NC)[C@H](C)O4)[C@H](C)O3)[C@@H](C)/C=C/C=C3\CO[C@@H]4[C@H](O)C(C)=C[C@@H](C(=O)O1)[C@]34O)O2.O=C(O)c1ccccc1 | 1.08 | 0.0357 (active) | 0.264 (active) | 0.0271 (active) | 0.00403 (active) | 0.812 | 0.322 (active) | 0.167 (active) | 0.781 | 0.553 (active) | 0.156 (active) | 0.974 | 0.95 | 0.865 | 0.758 | 0.714 (active) | 0.597 | 1.06 | 0.0402 (active) | 0.345 (active) |
